Bioassay records deposited in PubChem by several laboratories.
iPSC survival up: enhancers of human iPSC single-cell survival | hiPSC single-cell survival, ATPlite luminescence; 100% = ROCK inhibitor wells, 0% = DMSO | survival enhancement, % at 20 µM | 360,000 compounds, 0.044% hits; in the data active = survival enhancement above about 18%;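 note: cells exposed to compounds for 16 hours before the ATP read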
HIF-2a block: inhibitors of HIF-2a; 786-0 RCC cells HIF-2a reporter, luciferase luminescence, overnight; inhibition, % at 18.8 µM; 360,000 compounds, 0.72% hits; AID 624352;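 active = inhibition of the luminescence signal of 40% or more relative to plate controls, in a single-dose primary screen at 18.75 µM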
KKLEB cytotox: counter-screen for CF NF-kB inhibitors: cytotoxicity; KKLEB CF airway cells viability, ATPlite luminescence, overnight; stronger effect = lower value; cells stimulated with P. aeruginosa culture filtrate; activity change (cytotoxicity), % at 5 µM; 360,000 compounds, 0.36% hits; AID 602141;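 active = corrected activity change at or below -50% at 5 µM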
CF NFkB inh: blocks PAF-induced NF-kB reporter in cystic fibrosis cells. KKLEB NF-kB-GFP reporter, GFP fluorescence overnight. inhibition, % at 5 µM. 360,000 compounds, 0.86% hits. AID 588850;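 active = at least 50% inhibition at 5 µM, scaled per plate between neutral and stimulator controls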;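 note: PAF is a Pseudomonas aeruginosa culture filtrate used as stimulus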
TWEAK Fn14 block: blocks TWEAK-Fn14 interaction in a reporter cell assay; TWEAK-stimulated Fn14 reporter cells, luciferase luminescence, 8 h; inhibition, % at 10 µM; 360,000 compounds, 2% hits; AID 1159606; in the data active = inhibition above about 50%
LGR2 inh: blocks bursicon-induced cAMP signaling via Drosophila LGR2; HEK293 LGR2, CRE-luciferase, bursicon-stimulated, 4 h; inhibition, % at 9.99 µM; 380,000 compounds, 0.35% hits; AID 720647;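 active = drop in luminescence signal, shown as inhibition above about 50% in the replicate tests, limit read from the data, passing the limit was not always enough; inconclusive = probably only some replicates passing the limit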;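 note: agonist challenge used bursicon conditioned medium at about half maximal strength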
Each line names hits and unclear results; the compound was inactive in the other large screens. Hits are enriched below; roughly 2.3% of the tested compounds scored in any of these assays.

Cc1cccc(N=C2NC(=O)/C(=C\c3cccs3)S2)c1	none
CC[C@@]1(C(=O)OC)N[C@H](CN(C)S(=O)(=O)c2ccccc2)[C@@H]2C(=O)N(Cc3ccccc3)C(=O)[C@@H]21	none
N#Cc1ccc(CSc2nc(N)cc(=O)[nH]2)cc1	TWEAK Fn14 block 71.7
CC1=CC(=O)C(C(C)C)=C/C1=N/OS(=O)(=O)c1ccccc1	TWEAK Fn14 block 89 (no result: LGR2 inh)
CCOC(=O)N=Nc1c2ccccc2c2nc3no[nH]c3nc12	KKLEB cytotox -65, CF NFkB inh 95, TWEAK Fn14 block 90, LGR2 inh 101
O=S(=O)(c1ccc(Cl)cc1)c1cnc2ccccc2n1	TWEAK Fn14 block 59
C[C@]12CC[C@@H]3c4cc(O)c(O)cc4CC[C@H]3[C@@H]1CC[C@@H]2O	CF NFkB inh 55
CC(C)(C)NS(=O)(=O)c1cc(C(=O)Nc2sccc2C#N)ccc1Cl	TWEAK Fn14 block 51.5
O=C(O)c1ccccc1C(=O)Nc1ccc(Oc2ccccc2)cc1	TWEAK Fn14 block 58
CCn1nnnc1SCC(=O)N1c2ccccc2Sc2ccccc21	TWEAK Fn14 block 63 (no result: LGR2 inh)
O=C(CCCN1C(=O)/C(=C\c2ccccc2)SC1=S)Nc1ccc(O)cc1	HIF-2a block 61
CCCCC(CCC(=O)O)(C(=O)OCC)c1csc(Nc2ccccc2)n1 (configuration not stated)	none (no result: LGR2 inh)
COc1cc(NC(=O)c2cc3ccccc3cc2O)c(OC)cc1Cl	KKLEB cytotox -55.2, CF NFkB inh 50.5, TWEAK Fn14 block 67.4
c1ccc(-c2cc3n(c2)CCc2ccccc2-3)cc1	CF NFkB inh 56.9, TWEAK Fn14 block 83.2, LGR2 inh 65.7
COC(=O)[C@H]1[C@H](CO)[C@H]2Cn3c(ccc(-c4cccc(F)c4)c3=O)[C@H]2N1CC1CC1	none (no result: iPSC survival up, HIF-2a block, KKLEB cytotox, CF NFkB inh, TWEAK Fn14 block)
CC1(C)CC(=O)C2=C(C1)NC1=C(C(=O)c3ccccc31)C2c1ccc(Cl)cc1 (configuration not stated)	TWEAK Fn14 block 109.3
COc1ccc(/C=C2\CCc3ccccc3C2=O)cc1OC	none
Cc1cc(C(=O)Nc2cccc3c2O[C@H](CN(C)S(=O)(=O)c2ccccc2)[C@H](C)CN([C@H](C)CO)C3=O)n(C)n1	none (no result: iPSC survival up, HIF-2a block, KKLEB cytotox, CF NFkB inh, TWEAK Fn14 block)
N/C(=N\OC(=O)COc1ccc(Br)cc1Cl)c1ccccn1	TWEAK Fn14 block 66.4, LGR2 inh inconclusive
Cc1cccc(N2CC(C(=O)Nc3ccc4c(c3)OCCO4)CC2=O)c1C (configuration not stated)	TWEAK Fn14 block 63
C[C@H](CO)N1C[C@H](C)[C@@H](CN(C)C(=O)c2ccccc2)Oc2ncc(C3=CCCCC3)cc2C1=O	none (no result: iPSC survival up, HIF-2a block, KKLEB cytotox, CF NFkB inh, TWEAK Fn14 block)
COc1ccc(S(=O)(=O)Nc2cc(C(C)C)c(O)cc2C)cc1	none (no result: LGR2 inh)
CC(=O)OCC(=O)[C@@]12OC3(CCCC3)O[C@@H]1C[C@H]1[C@@H]3CCC4=CC(=O)C=C[C@]4(C)[C@@]3(F)[C@@H](O)C[C@@]12C	CF NFkB inh 82.4 (no result: LGR2 inh)
CC(C)NC(=O)Nc1cccc2c1O[C@H](CN(C)Cc1ccncc1)[C@H](C)CN([C@H](C)CO)C2=O	none (no result: iPSC survival up, HIF-2a block, KKLEB cytotox, CF NFkB inh, TWEAK Fn14 block)
Cc1cc(NC(=O)CCN2C(=O)/C(=C/c3ccccc3Cl)SC2=S)no1	none
CN1C2CCC1/C(=C\c1ccccc1F)C(=O)/C2=C/c1ccccc1F	TWEAK Fn14 block 83.4
CN1CCC(OC(=O)c2ccc(Cl)cc2Cl)CC1	none
CC(=O)Oc1c(I)cc(I)cc1C(=O)Nc1ccc(Cl)cc1	CF NFkB inh 70.0, TWEAK Fn14 block 52.2
O=C(C[C@@H]1C[C@H]2c3cc(NC(=O)Nc4ccc(C(F)(F)F)cc4)ccc3O[C@H]2[C@@H](CO)O1)NCc1cccnc1	none (no result: iPSC survival up, HIF-2a block, KKLEB cytotox, CF NFkB inh, TWEAK Fn14 block)
COc1cc2c(c(OC)c1OC)-c1ccc(SC)c(=O)cc1C(NC=O)CC2 (configuration not stated)	TWEAK Fn14 block 57
Cc1ccc(S(=O)(=O)N2CCC(C(=O)NCCCn3ccnc3)CC2)cc1	none
COc1cccc(NC(=O)N[C@H]2CC[C@@H](CC(=O)NCc3ccncn3)O[C@H]2CO)c1	none (no result: iPSC survival up, HIF-2a block, KKLEB cytotox, CF NFkB inh, TWEAK Fn14 block)
O=C(CCCN1C(=O)/C(=C/c2ccc3c(c2)OCO3)SC1=S)Nc1cccc(C(=O)O)c1	HIF-2a block 88, TWEAK Fn14 block 56
C[C@@H]1CN([C@@H](C)CO)C(=O)c2cc(C3=CCCCC3)cnc2O[C@H]1CN(C)S(C)(=O)=O	none (no result: iPSC survival up, HIF-2a block, KKLEB cytotox, CF NFkB inh, TWEAK Fn14 block)
Cc1noc(C)c1S(=O)(=O)Nc1ccc2c(c1)C(=O)N([C@H](C)CO)C[C@@H](C)[C@H](CN(C)Cc1ccncc1)OCCCC[C@@H](C)O2	none (no result: iPSC survival up, HIF-2a block, KKLEB cytotox, CF NFkB inh, TWEAK Fn14 block)
CC12CCC(=O)C=C1CCC1C2C(O)CC2(C)C1CCC2(O)C(=O)CO (configuration not stated)	CF NFkB inh 61
C=C[C@]1(C)C=C2C(=O)[C@@]3(O)OC(=O)[C@@]4(CCCC(C)(C)[C@H]34)[C@@]2(O)CC1	HIF-2a block 97, KKLEB cytotox -99, CF NFkB inh 88, TWEAK Fn14 block 104
COc1cccc(NC(=O)Nc2nc(SC(C)(C)C)ns2)c1	TWEAK Fn14 block 76.5
Cc1ccc(S(=O)(=O)N[C@@H]2C=C[C@H](CC(=O)N3CCN(c4ccccc4)CC3)O[C@@H]2CO)cc1	none (no result: iPSC survival up, HIF-2a block, KKLEB cytotox, CF NFkB inh, TWEAK Fn14 block)
COc1ccc(-c2nc(NC(=O)c3[nH]c(C)c(C(C)=O)c3C)sc2C)cc1	none
COc1cccc(NC(=O)Nc2nccc(C)n2)c1	TWEAK Fn14 block 62.1
CC(=O)Nc1ccc2c(c1)Cc1cc(N3C(=O)C=CC3=O)ccc1-2	HIF-2a block 42
Cc1ccc(C(=O)c2c(C)oc3c2C(=O)C(=O)c2ccccc2-3)cc1	CF NFkB inh 78, TWEAK Fn14 block 54 (no result: LGR2 inh)
CCCNC(=O)N1CC2(CN(C(=O)Cc3cccnc3)C2)c2c([nH]c3cc(OC)ccc23)[C@H]1CO	none (no result: iPSC survival up, HIF-2a block, KKLEB cytotox, CF NFkB inh, TWEAK Fn14 block)
O=C(NCC[C@H]1CC[C@@H](NC(=O)C2CC2)[C@@H](CO)O1)c1cnccn1	none (no result: iPSC survival up, HIF-2a block, KKLEB cytotox, CF NFkB inh, TWEAK Fn14 block)
COc1ccc2nc(N=Nc3ccc(N(C)C)cc3)sc2c1	KKLEB cytotox -74 (no result: LGR2 inh)
Cc1ccc2nc(-c3ccc(NC(=O)C4CCCO4)cc3)[nH]c2c1 (configuration not stated)	TWEAK Fn14 block 70, LGR2 inh 60
CCN(CC)c1ccc(/C=c2\sc3nc4ccccc4n3c2=O)c(O)c1	TWEAK Fn14 block 67.2
Cc1noc(C)c1S(=O)(=O)N(C)C[C@H]1Oc2ccc(NC(=O)CCC(F)(F)F)cc2CC(=O)N([C@H](C)CO)C[C@@H]1C	none (no result: iPSC survival up, HIF-2a block, KKLEB cytotox, CF NFkB inh, TWEAK Fn14 block)
COc1ccc(S(=O)(=O)Nc2cccc3c2O[C@@H](CN(C)C(=O)NC2CCCCC2)[C@H](C)CN([C@@H](C)CO)C3=O)cc1	none (no result: iPSC survival up, HIF-2a block, KKLEB cytotox, CF NFkB inh, TWEAK Fn14 block)
Cn1cc([N+](=O)[O-])c(C(=O)Nc2ccc(C(=O)N3CCCCC3)cc2)n1	none
Cc1ccc(S(=O)(=O)N(C)C[C@@H]2OCCCC[C@@H](C)Oc3ccc(NC(=O)CCC(F)(F)F)cc3C(=O)N([C@H](C)CO)C[C@@H]2C)cc1	none (no result: iPSC survival up, HIF-2a block, KKLEB cytotox, CF NFkB inh, TWEAK Fn14 block)
C[C@@H]1CCCCO[C@H](CN(C)S(C)(=O)=O)[C@@H](C)CN([C@H](C)CO)C(=O)c2cc(NS(=O)(=O)c3cccs3)ccc2O1	none (no result: iPSC survival up, HIF-2a block, KKLEB cytotox, CF NFkB inh, TWEAK Fn14 block)
Cc1ccc(C)c(C(=O)CN2C(=O)c3ccccc3S2(=O)=O)c1	TWEAK Fn14 block 60 (no result: LGR2 inh)
